The record followed here is PubChem BioAssay AID624417 (National Center for Advancing Translational Sciences (NCATS), 2012).

Hit rate of the full screen: of about 410,000 compounds, about 6,400 (1.6%) were called active. Where a call stands in place of a potency, no number is given. Roughly 20% stayed inconclusive and do not appear here. Calls follow the shape of the dose curve; as a rule, active = well fitted inhibition curve with a large enough effect; inconclusive = small, poorly fitted or top-dose-only effect; inactive = no such curve, though single readings can be large or run the other way. The sample as a whole holds a higher share of actives than the screen did.
Potency is read from the fitted curve at half-maximal effect.

Sequence of Glucagon-like peptide 1 receptor (Homo sapiens) (P43220 whole entry, looked up): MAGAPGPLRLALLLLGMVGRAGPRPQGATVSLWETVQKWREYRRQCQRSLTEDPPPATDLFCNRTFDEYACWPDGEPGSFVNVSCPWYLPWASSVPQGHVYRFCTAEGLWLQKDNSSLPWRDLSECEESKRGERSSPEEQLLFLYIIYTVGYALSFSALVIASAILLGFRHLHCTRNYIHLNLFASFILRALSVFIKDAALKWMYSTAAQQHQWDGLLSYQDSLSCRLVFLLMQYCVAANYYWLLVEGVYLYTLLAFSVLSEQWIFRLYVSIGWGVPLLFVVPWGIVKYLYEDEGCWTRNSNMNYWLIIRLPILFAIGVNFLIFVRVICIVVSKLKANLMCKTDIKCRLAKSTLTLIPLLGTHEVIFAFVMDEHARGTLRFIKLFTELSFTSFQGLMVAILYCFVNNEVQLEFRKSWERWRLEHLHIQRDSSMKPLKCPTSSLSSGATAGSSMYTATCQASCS

This assay has as its target Glucagon-like peptide 1 receptor (Homo sapiens) (UniProt P43220). Put plainly: qHTS of GLP-1 Receptor Inverse Agonists (Inhibition Mode). Also: nearly all actives have a fitted effect of over 55% in size. The note with it: HEK293 GLP-1R CRE-luciferase, luminescence, 24 h, GLP-1R form is constitutively active; series mostly up to 38.3 µM. The text has this:
The overall goal of this project was to develop a novel assay for discovering small molecule ligands for class B1 G protein-coupled receptors (GPCRs). Very few agonists (or inverse agonists in inhibition mode) with generally weak activity for this entire group of physiologically important receptors are known to date. To establish proof-of-principle that this critical bottleneck can be overcome with a suitable screening approach, our studies focused on the class B1 receptor for glucagon-like peptide-1 (GLP-1R), a potential therapeutic target for diabetes and neurodegenerative disease. The assay was developed using a cell-based functional readout. Toward this goal, stably transfected HEK293 cell clones were established that co-express (i) a cAMP-responsive luciferase reporter gene, and (ii) constitutively active GLP-1R that upon ligand interaction inhibit (inverse agonists) the luciferase activity. In addition, two control cell lines were developed: (i) one that express only the cAMP-responsive reporter gene to enable initial exclusion of GLP-1R independent effects of candidate probes; and (ii) one with the reported gene cloned with another constitutively active orphan receptor GPR119 to enable exclusion of GLP-1R independent inhibitor effects of candidate inverse agonists. To that end, this assay was optimized for 1536-well format and screened against the MLSMR. […] NIH Molecular Libraries Probe Production Network [MLPCN] NIH Chemical Genomics Center [NCGC] Grant: NS064851 PI Name: Martin Beinborn, Tufts Medical Center
Six ul of cell suspension (200 cells/uL in DMEM + 10% Nu serum + 1% pen-strep) is dispensed in a white solid 1536-well plate. The plates are incubated for 12 hours at 37 deg C at 5% CO2 followed by addition of 23 nL compounds. After 24 hr incubation at 37 deg C and 5% CO2, 3 uL of luciferase assay detection reagent is added. A luminescence read is obtained on the PerkinElmer Viewlux after 12 min incubation at room temperature.
Take `O=C(NCC(O)c1nc2ccccc2[nH]1)c1ccc(Br)cc1` (stereo not drawn): the Potency entry was “inactive”. Take `O=C(NC1CCCC1)C1CCN(C(=O)Nc2cccc(Cl)c2)CC1`: the Potency result is “inactive”. In the case of `CCCCc1nc2ccc(F)cc2cc1C`, the Potency result was “inactive”. Regarding `CC1(C(=O)NCc2ccccc2)CSCC(=O)N1CCCn1ccnc1` (stereo not drawn), the Potency entry was “inactive”. Consider `O=C1NC(O)CCN1C1CC(O)C(CO)O1` (stereo not drawn), for which the Potency entry is “inactive”. For `Cc1ccc(-n2c(C)cc(C(=O)CSc3nnc4ccccn34)c2C)cc1`, the Potency is 8.91 µM (active).

Take `CCOC(=O)N/N=C/c1cn(Cc2ccccc2Cl)c2ccccc12`: the Potency was 7.94 µM (active). With `O=C(NN=Cc1ccccc1O)NN=Cc1ccccc1O`, the Potency entry is “inactive”. For `Oc1cccc(/C=N/Nc2ccc(Cl)nn2)c1O`, the Potency is 1.12 µM (active). Take `O=C(NCc1ccccc1)C1CNCC(C(=O)NCc2ccccc2)C1` (stereo not drawn): the Potency entry was “inactive”. On to `COCC(=O)N1CCCC(C(=O)c2ccc(C(F)(F)F)cc2)C1` (stereo not drawn), for which the Potency entry is “inactive”.

Turning to `CC(=O)Nc1cc(-c2ccc(N3CCN(C)CC3)cc2)cn2c(-c3cccc(C(=O)N(C)C)c3)cnc12`, the Potency entry was “inactive”. Consider `C/C(=N/NC(=O)c1ccncc1)c1ccc2c(c1)OCO2`, for which the Potency entry is “inactive”. As to `N#CCSc1nc2c(c(=O)n1Cc1ccccc1)C1(CCCC1)Cc1ccccc1-2`, the Potency was 3.98 µM (active). With `Fc1cccc(Cc2noc(CN3CCN(c4cnccn4)CC3)n2)c1` the entry was “inactive”; with `Cc1nc2ccccc2c(=O)n1NC(=O)c1ccccc1`, “inactive”; with `CCOc1cccc(C(=O)Nc2nnc(-c3cccs3)s2)c1`, “inactive”. On to `CCCCCN(C(=O)NC(=O)Nc1ccccc1OC)S(C)(=O)=O`, for which the Potency result is “inactive”. Take `OCCNc1nc(Nc2ccc(Cl)c(Cl)c2)nc2ccccc12`: the Potency was 3.98 µM (active). For `CCOC(=O)CSc1nc(N2CCOCC2)c2c(c1C#N)CC(C(C)C)OC2` (stereo not drawn), the Potency was 2.24 µM (active).

Take `CC(C)c1ccc(NC(=S)NNc2ccc(Cl)c(C(=O)O)c2)cc1`: the Potency result is “inactive”.

With `CSc1ccc(CN2CCC2(C)C(=O)Nc2ccc(C)c(O)c2)cc1` (stereo not drawn), the Potency entry is “inactive”. As to `N#C/C(=C(/O)COC(=O)COc1ccc(Cl)cc1)c1nc2ccccc2[nH]1`, the Potency was 10 µM (active). In the case of `O=C(NC1CCCC1)C1c2ccccc2OCC(=O)N1CC(F)(F)F` (stereo not drawn) it was “inactive”; in that of `CC(C)N1C(=O)c2ccccc2NC(=O)C1C(=O)NCc1cccs1` (stereo not drawn), “inactive”; in that of `CSc1ccc(CNC(=O)C2(C)CCCN2C)cc1` (stereo not drawn), “inactive”. For `Cc1nccn1-c1ccc(NC(=O)[C@H]2O[C@@H](n3cnc4c(N)ncnc43)[C@H](O)[C@@H]2O)cc1`, the Potency result is “inactive”. As for `CC1(C(=O)NS(=O)(=O)c2ccccc2Cl)CCN1C(=O)c1cccc(F)c1` (stereo not drawn), the Potency result was “inactive”.
